# FadD28 FP inh = inhibitors of FadD28 bisubstrate probe binding, primary screen, biochemical, fluorescence polarization, single point; Mycobacterium tuberculosis FadD28 fatty-acid-AMP ligase; inhibition, % at 12.5 µM; 0.22% of 360,000 active; AID 588549, 2011; in the data active = inhibition above about 8.5%, passing the limit was not always enough; inconclusive = no clear call, values can overlap the other calls
# Mtb hypoxia rep = PubChem AID 1159583; fluorescence inhibition, % (no concentration beside the values); M. tuberculosis hypoxia-regulated fluorescent reporter, fluorescence; 0.1% of 300,000 active; in the data active = fluorescence inhibition mostly above about 23%, no sharp cut-off; inactive = mostly below about 17%
# PriA SSB inh = inhibitors of Klebsiella pneumoniae PriA binding to SSB C-terminal tail, primary screen, biochemical, AlphaScreen | AlphaScreen SSBct-PriA binding, biotinylated peptide | inhibition, % at 33 µM | 0.6% of 430,000 active; in the data active = inhibition mostly above about 37%, no sharp cut-off; inactive = mostly below about 20%;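 also: plate controls were negative control peptide for no effect and reference peptide for full effect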
# Mtb BioA inh = M. tuberculosis BioA enzyme inhibitors, primary screen, biochemical, plate reader, single point, HTS; 7,8-diaminopelargonic acid synthase BioA (Mycobacterium tuberculosis); 0.096% of 360,000 active; inhibition, % at 9.99 µM; AID 602481, 2012; purified M. tuberculosis BioA enzyme; in the data active = inhibition above about 40%; inconclusive = no clear call, values can overlap the other calls
# PrP UTR inh = inhibition of PrP 5' UTR reporter expression | cell-based PrP 5' UTR mRNA reporter, plate reader | inhibition, % (concentration not given with the values) | 0.35% of 340,000 active | AID 488862, 2010; in the data active = inhibition above about 52%; also: 0 = median of the neutral control wells
# TcdB inh = TcdB glycohydrolase inhibitors, primary screen, biochemical, single point, plate reader; TcdB glycohydrolase enzymatic assay; AID 652162, 2013; Toxin B (Clostridioides difficile), P18177; 0.24% of 350,000 active; inhibition, % at 9.99 µM; in the data active = inhibition above about 10%
# Target sequence (P18177 whole entry, looked up): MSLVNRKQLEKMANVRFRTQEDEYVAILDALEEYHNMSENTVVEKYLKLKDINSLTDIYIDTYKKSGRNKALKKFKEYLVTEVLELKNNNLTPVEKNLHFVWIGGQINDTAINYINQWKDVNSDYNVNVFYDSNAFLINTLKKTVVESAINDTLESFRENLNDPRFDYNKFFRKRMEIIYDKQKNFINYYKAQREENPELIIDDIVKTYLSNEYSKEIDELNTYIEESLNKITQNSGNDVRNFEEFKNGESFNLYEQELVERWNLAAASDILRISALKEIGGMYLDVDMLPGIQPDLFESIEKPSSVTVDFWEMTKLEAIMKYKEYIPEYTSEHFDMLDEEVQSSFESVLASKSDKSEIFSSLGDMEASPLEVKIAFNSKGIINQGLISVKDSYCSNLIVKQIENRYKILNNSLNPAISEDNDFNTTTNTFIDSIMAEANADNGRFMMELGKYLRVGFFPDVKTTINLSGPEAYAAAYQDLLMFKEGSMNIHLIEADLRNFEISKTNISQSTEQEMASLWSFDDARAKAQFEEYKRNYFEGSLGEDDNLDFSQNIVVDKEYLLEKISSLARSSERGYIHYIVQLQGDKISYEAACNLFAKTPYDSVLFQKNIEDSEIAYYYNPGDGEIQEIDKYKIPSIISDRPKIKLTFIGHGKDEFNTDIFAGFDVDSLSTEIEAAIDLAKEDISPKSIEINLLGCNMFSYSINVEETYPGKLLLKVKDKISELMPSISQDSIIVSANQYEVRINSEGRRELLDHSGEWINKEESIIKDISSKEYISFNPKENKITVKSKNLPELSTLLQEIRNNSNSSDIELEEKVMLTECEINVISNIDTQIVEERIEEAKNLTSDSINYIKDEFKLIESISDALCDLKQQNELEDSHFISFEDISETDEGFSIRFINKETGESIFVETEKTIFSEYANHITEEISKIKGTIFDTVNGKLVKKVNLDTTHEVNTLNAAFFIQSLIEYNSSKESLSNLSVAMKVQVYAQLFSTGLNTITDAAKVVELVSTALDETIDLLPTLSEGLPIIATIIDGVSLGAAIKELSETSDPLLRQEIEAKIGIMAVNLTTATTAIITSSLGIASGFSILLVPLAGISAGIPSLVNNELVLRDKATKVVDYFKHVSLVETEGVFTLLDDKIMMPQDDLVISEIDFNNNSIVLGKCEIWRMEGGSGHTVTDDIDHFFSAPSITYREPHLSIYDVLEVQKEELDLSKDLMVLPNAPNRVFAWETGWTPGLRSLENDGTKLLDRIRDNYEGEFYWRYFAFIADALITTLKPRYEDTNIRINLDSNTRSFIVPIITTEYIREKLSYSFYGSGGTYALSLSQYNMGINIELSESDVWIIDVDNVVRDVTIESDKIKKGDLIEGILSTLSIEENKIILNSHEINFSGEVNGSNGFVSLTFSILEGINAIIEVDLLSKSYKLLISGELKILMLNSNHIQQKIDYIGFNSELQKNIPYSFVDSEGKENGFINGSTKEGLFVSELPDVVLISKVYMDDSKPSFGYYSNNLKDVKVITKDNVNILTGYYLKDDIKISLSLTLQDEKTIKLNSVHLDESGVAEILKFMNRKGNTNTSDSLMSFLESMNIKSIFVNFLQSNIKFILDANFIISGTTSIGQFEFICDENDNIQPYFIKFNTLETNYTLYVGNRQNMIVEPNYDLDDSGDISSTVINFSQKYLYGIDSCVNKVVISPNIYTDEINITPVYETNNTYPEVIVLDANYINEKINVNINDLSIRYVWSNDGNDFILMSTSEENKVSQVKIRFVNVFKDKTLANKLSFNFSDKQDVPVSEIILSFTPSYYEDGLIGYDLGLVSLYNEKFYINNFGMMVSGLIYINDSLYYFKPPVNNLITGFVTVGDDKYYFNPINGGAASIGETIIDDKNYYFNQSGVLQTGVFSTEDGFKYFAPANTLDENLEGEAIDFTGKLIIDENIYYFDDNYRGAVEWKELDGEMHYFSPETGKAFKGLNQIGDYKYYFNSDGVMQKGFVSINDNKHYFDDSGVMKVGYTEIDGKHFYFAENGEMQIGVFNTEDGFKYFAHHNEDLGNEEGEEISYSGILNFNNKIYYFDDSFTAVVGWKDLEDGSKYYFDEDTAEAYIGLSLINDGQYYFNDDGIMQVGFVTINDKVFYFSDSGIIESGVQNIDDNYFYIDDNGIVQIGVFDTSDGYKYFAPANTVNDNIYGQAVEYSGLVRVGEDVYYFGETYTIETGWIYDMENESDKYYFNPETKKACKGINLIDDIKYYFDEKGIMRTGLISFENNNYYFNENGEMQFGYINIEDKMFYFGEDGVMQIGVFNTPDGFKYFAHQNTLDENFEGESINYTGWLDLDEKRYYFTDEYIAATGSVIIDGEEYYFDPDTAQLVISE
# The depositor's hits bear a star; i = inactive; ? = inconclusive; . = not tested or not shown; ! = not active in a repeat. Rows were chosen to be rich in hits. Some 1% of all compounds tested hit in one or more screens of this group.
SMILES,FadD28 FP inh,Mtb hypoxia rep,PriA SSB inh,Mtb BioA inh,PrP UTR inh,TcdB inh
COC(=O)/C=C/c1sc2nc(C)cc(C)c2c1N=CN(C)C,-2.2,7.3,-15.8,.,-13.0,2.6
CCOc1ccc(NC(=O)CC(NCc2ccccn2)C(=O)O)cc1 (stereo unspecified),-2.8,1.6,96.0*,.,-9.0,1.0
CC(C)NC(=O)N1CC[C@@H]2[C@H]1c1cc(-c3ccccc3)ccc1N(C)[C@H]2CO,.,.,.,0.2,.,14.7*
CCC(=O)N1CC[C@H]2[C@@H]1c1cc(-c3ccccc3)ccc1N(C)[C@H]2CO,.,.,.,13.4,.,3.6
CC1CN(c2oc(Cc3cccc4ccccc34)nc2C#N)CC(C)O1 (stereo unspecified),-3.1,8.6,51.6*,.,-16.4,.
COc1ccc(NS(=O)(=O)c2ccc3c(c2)[C@H]2C=CC[C@H]2[C@@H](c2ccc(C(=O)O)cc2)N3)cc1,32.2*,.,9.0,2.0,-14.8,0.7
O=C(O)c1ccc(-c2nnc(-c3ccccc3)o2)cc1,-1.1,5.7,-0.7,-1.1,-35.0,13.4*
c1ccc(OC2CC3CCC(C2)N3)nc1 (stereo unspecified),.,.,96.0*,.,.,.
CCN(CC)S(=O)(=O)c1cc(C(=O)OCC(=O)Nc2cccc(Br)c2)ccc1F,56.1*,1.0,-16.1,.,-20.5,.
C/C(=N\Nc1ccc(C(=O)O)cc1)c1ccc2c(c1)Nc1ccccc1S2,19.8*,.,.,7.0,-20.4,2.1
CC(C)(C)c1ccc(NC(=O)c2ccc(Br)cc2)c([N+](=O)[O-])c1,.,.,40.5,.,.,.
COc1ccc(-n2cc(CNCC3CC(=O)N(C4CC4)C3)c(-c3ccccc3Cl)n2)cc1 (stereo unspecified),-2.4,10.9,0.8,.,-8.8,3.0
CCCN1CCCc2ccc(N)cc21,.,.,129.9*,.,.,.
N#CC1(Nc2ccccc2)C(=O)Nc2ccccc21 (stereo unspecified),0.5,55.8*,-10.2,-0.5,-2.1,.
CS(=O)(=O)c1ccc(CC(=O)Nc2nnc(C3CCCO3)o2)cc1 (stereo unspecified),.,.,61.0*,.,.,.
O=C(NCc1ccncc1)C(=O)Nc1ccc2c(c1)OCCO2,.,.,3.0,.,.,.
O=c1cccnn1CCCNS(=O)(=O)c1cc(C(F)(F)F)ccc1Cl,.,.,-17.0,.,.,.
CCCNC(=O)COc1coc(CN2CCN(c3ccccc3F)CC2)cc1=O,-2.8,-18.3,2.9,-0.9,6.3,1.3
O=[N+]([O-])c1ccccc1S(=O)(=O)N1CCc2ccccc21,.,.,39.0*,.,.,.
O=C1CC(c2ccccc2)=NN1c1ccccc1,-1.2,6.2,6.2,0.0,7.7,0.6
COc1ccc(Br)cc1C(=O)Nc1ccc(O)cc1,-1.3,-3.2,-1.5,1.5,3.6,24.2*
OC(COc1cc(Cl)c(Cl)cc1Cl)CN1CCN(c2ncccn2)CC1 (stereo unspecified),-2.2,0.1,-1.4,.,-28.4,.
O=C(/C=C/c1ccccc1)C1C(=O)c2ccccc2C1=O,0.2,2.2,-10.0,.,-24.4,.
NNC(=O)c1[nH]c2ccccc2c1-c1ccccc1,-6.9,.,101.9*,-0.3,-27.3,-0.1
CC(C(=O)O)C1C[C@]1(C)C(NC(=O)OCc1ccccc1)c1ccccc1 (stereo partly specified),.,4.3,.,.,.,.
SMILES,FadD28 FP inh,Mtb hypoxia rep,PriA SSB inh,Mtb BioA inh,PrP UTR inh,TcdB inh
O=C(c1ccccc1C(F)(F)F)N1CCN(c2ccc(-c3ccccn3)nn2)CC1,.,.,150.0*,.,.,.
CCc1cn([C@H]2C[C@H](O)[C@@H](CO)O2)c(=O)[nH]c1=O,0.6,.,-5.9,0.5,-5.1,0.2
COc1ccc(C(=O)COC(=O)/C=C/c2ccccc2)cc1,-0.5,-2.5,-19.8,-0.6,1.1,-0.1
COC(/C=C/Nc1ccc(Cl)cc1)=C(C#N)C#N,0.1,-6.2,-2.6,.,-12.4,0.6
Cc1cc(C)cc(-n2ccnc2SCC(=O)Nc2ccc3c(c2)OCCO3)c1,-1.7,.,44.9*!,0.0,-7.9,.
Cc1csc(N=Nc2ccc(N(C)C)cc2)[n+]1[O-],-1.6,.,.,.,.,12.6*
COc1cc(NC(=O)Cn2nc(C(F)(F)F)c(Br)c2C)cc([N+](=O)[O-])c1,1.5,12.1,1.4,0.3,-10.2,-1.2
O=C(N/N=C\c1ccccn1)c1cccc(C(=O)N/N=C\c2ccccn2)n1,-4.1,.,.,.,-22.3,1.2
O=C(c1ccccc1F)N1CCN(c2ccc([N+](=O)[O-])c3ncccc23)CC1,-3.8,2.3,2.6,.,-11.7,.
CCCN1CCCc2cc(CCNC(=O)c3c(OC)cccc3OC)ccc21,.,.,79.9*,.,.,.
CCOC(=O)N1CCN(S(=O)(=O)c2ccc(C(=O)NNc3nc4cc(C)cc(C)c4s3)cc2)CC1,2.6,.,-1.1,-0.4,1.0,.
N#Cc1nc(-c2ccccc2Cl)oc1N1CCCCCC1,.,.,94.2*,.,.,.
CCOC(=O)c1sc2nc(N3CCOCC3)c3c(c2c1N)CCC3,1.3,7.7,-2.6,8.0,-22.9,.
Cn1c(/C(C#N)=C/c2ccc(-c3ccc(S(N)(=O)=O)cc3)o2)nc2ccccc21,11.4*,1.9,-7.7,2.0,-19.9,.
Cc1ccc(-n2nc(C)c(Sc3ccccc3[N+](=O)[O-])c2N)cc1,-0.1,-10.0,39.3*,.,1.0,1.7
O=C(COc1ccc(/C=N/NC(=O)c2ccc(O)cc2)cc1)Nc1cccc([N+](=O)[O-])c1,-0.2,.,i,.,-8.5,15.4*
O=C(c1ccc2ccccc2n1)N1CCN(c2ccccn2)CC1,.,5.2,-2.2,-1.2,6.4,0.2
Cc1ccc2c(C)c(C(=O)N3CCN(c4ncccn4)CC3)oc2c1C,-3.3,3.5,84.7*,2.6,-6.9,1.1
CC(C)NC(=O)Nc1ccc2c(c1)C(=O)N([C@@H](C)CO)C[C@@H](C)[C@@H](CN(C)S(=O)(=O)c1cn(C)cn1)OCCCC[C@@H](C)O2,.,.,.,-3.0,.,0.0
O=C1CC(C(F)(F)F)=NN1c1ccccc1,.,.,35.0*,.,.,.
COc1cc(/C=C2/C(=O)NN(c3ccc(F)cc3)C2=O)cc(Cl)c1O,2.0,0.0,-1.0,-0.6,-7.0,0.4
CCOC(=O)c1nnn(-c2nonc2N)c1-c1ccccc1Cl,-3.5,.,-1.6,.,-15.2,16.1*
COc1ccc(Br)cc1C(=O)N/N=C/c1cccnc1,.,.,.,24.5,2.9,-0.5
O=C(NCc1ccc(C(F)(F)F)cc1)c1ccc2c(c1)S(=O)(=O)c1ccccc1C2=O,-0.2,2.5,5.2,-1.4,-13.9,.
CCOc1ccc(CC(=O)Nc2nc(CN3CCc4ccccc4C3)cs2)cc1,.,.,-2.0,.,.,.
CC1(C)CC(=O)C2=C(C1)OC1=C(C(=O)CC(C)(C)C1)C2c1ccc(O)cc1,.,.,9.0,.,.,.
CCN(CC)CCC(c1ccc(N(C)C)cc1)c1c(OC)cc(OC)c2c(-c3ccccc3)cc(=O)oc12 (stereo unspecified),-0.6,-1.9,87.2*,-0.6,-37.4,-5.2
C/C(=N\Nc1ncc(Cl)cc1Cl)c1ccccn1,-3.2,.,.,.,77.8*,.
COCCCn1c(SCC(=O)Nc2cccc(C)n2)nnc1-c1ccco1,-3.6,.,-2.2,-0.8,-16.2,.

# High-throughput results (PubChem)
